About 83,000 compounds went through this panel and 20% of them were active in at least one assay; those are over-represented in the sample as a whole.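 Note: values are percent growth. 100 is the growth of untreated cells, values between 100 and 0 indicate rising inhibition; between -100 and 0 indicates cell death.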 The source made the active and inactive calls. The calls were made as follows: active = growth percent below 10; inactive = the rest.
Legend:
Experiment in all cases: NCI-60 one-dose screen, 48 h (100 = growth as untreated, 0 = no growth, -100 = all killed)
Settings in all cases: 10 µM unless noted
HT29 colon = system: HT29 colon
SNB-75 CNS = system: SNB-75 CNS
SNB-19 CNS = system: SNB-19 CNS
U251 CNS = system: U251 CNS
PC-3 prostate = system: PC-3 prostate
SK-MEL-5 melanoma = system: SK-MEL-5 melanoma
UACC-62 melanoma = system: UACC-62 melanoma
SK-MEL-28 melanoma = system: SK-MEL-28 melanoma
SK-MEL-2 melanoma = system: SK-MEL-2 melanoma
EKVX NSCLC = system: EKVX NSCLC
SN12C renal = system: SN12C renal
UO-31 renal = system: UO-31 renal
TK-10 renal = system: TK-10 renal
ACHN renal = system: ACHN renal
CAKI-1 renal = system: CAKI-1 renal
A498 renal = system: A498 renal
CCRF-CEM leukemia = system: CCRF-CEM leukemia
MOLT-4 leukemia = system: MOLT-4 leukemia
SR leukemia = system: SR leukemia
LOX IMVI melanoma = system: LOX IMVI melanoma

Measured: growth

COc1cc2c(cc1OC)C1CCN3C(=O)CCC3N1CC2 (centres undefined)
inactive: HT29 colon 109% | SNB-75 CNS 105% | SNB-19 CNS 111% | U251 CNS 112% | PC-3 prostate 107% | SK-MEL-5 melanoma 113% | UACC-62 melanoma 97% | SK-MEL-28 melanoma 110% | SK-MEL-2 melanoma 119% | EKVX NSCLC 114% | SN12C renal 109% | UO-31 renal 99.7% | TK-10 renal 104% | ACHN renal 102% | CAKI-1 renal 115% | A498 renal 104% | CCRF-CEM leukemia 102% | MOLT-4 leukemia 97.3% | SR leukemia 95.8%

COc1ccc(OC)c(/C=C/c2nc(=S)n(-c3ccc(Cl)cc3)[nH]2)c1
inactive: HT29 colon 65.4% | SNB-75 CNS 42.5% | SNB-19 CNS 51.2% | U251 CNS 53.3% | PC-3 prostate 58.6% | SK-MEL-5 melanoma 32.5% | UACC-62 melanoma 42.8% | SK-MEL-28 melanoma 72.7% | SK-MEL-2 melanoma 71.2% | EKVX NSCLC 75.2% | SN12C renal 66.2% | UO-31 renal 47.1% | TK-10 renal 88.8% | ACHN renal 71.2% | CCRF-CEM leukemia 60.6% | MOLT-4 leukemia 52.8%

CC1SC(c2c(Cl)cccc2Cl)N(NC(=O)c2[nH]c3ccc(F)cc3c2-c2ccccc2)C1=O (centres undefined)
inactive: HT29 colon 34.8% | SNB-19 CNS 37.4% | U251 CNS 10.7% | PC-3 prostate 32.2% | SK-MEL-5 melanoma 54.6% | UACC-62 melanoma 74.8% | SK-MEL-28 melanoma 71.2% | SK-MEL-2 melanoma 72% | EKVX NSCLC 41.8% | SN12C renal 33.9% | TK-10 renal 21.6% | ACHN renal 34.4% | CCRF-CEM leukemia 56.1% | MOLT-4 leukemia 69.1% | SR leukemia 54.8%
active: SNB-75 CNS -53%

Cc1cc(CC(=O)O)n(C)c1C(=O)c1ccc(Cl)cc1
inactive: HT29 colon 109% | SNB-75 CNS 121% | SNB-19 CNS 108% | U251 CNS 99.5% | PC-3 prostate 99.5% | SK-MEL-5 melanoma 98.7% | LOX IMVI melanoma 97.9% | SK-MEL-28 melanoma 122% | SK-MEL-2 melanoma 115% | EKVX NSCLC 102% | SN12C renal 109% | UO-31 renal 104% | TK-10 renal 108% | ACHN renal 101% | CAKI-1 renal 96% | A498 renal 123% | CCRF-CEM leukemia 95.6% | MOLT-4 leukemia 98.3% | SR leukemia 107%

CCCCCCOc1ccc(/C=N/NC(N)=S)cc1
inactive: HT29 colon 38.7% | SNB-75 CNS 58.9% | SNB-19 CNS 80.1% | U251 CNS 58.4% | PC-3 prostate 49.4% | SK-MEL-5 melanoma 53.6% | UACC-62 melanoma 44.6% | LOX IMVI melanoma 55.6% | SK-MEL-28 melanoma 76.1% | SN12C renal 22.2% | UO-31 renal 17.8% | TK-10 renal 54.3% | ACHN renal 61.6% | A498 renal 99.7% | SR leukemia 69.5%
active: CCRF-CEM leukemia 6.97% | MOLT-4 leukemia 7.23%

CCN(CC)c1ccc(C(O)C2=CC(=O)c3ccccc3C2=O)cc1 (centres undefined)
inactive: SNB-75 CNS 24.9% | SNB-19 CNS 15.3% | UO-31 renal 22.7%
active: HT29 colon 9.6% | U251 CNS -80.9% | PC-3 prostate -2.59% | SK-MEL-5 melanoma -38% | UACC-62 melanoma -45.3% | LOX IMVI melanoma -51.8% | SK-MEL-28 melanoma -23.1% | SN12C renal -28.1% | ACHN renal -58.8% | A498 renal 6.3% | MOLT-4 leukemia 7.92% | SR leukemia -5.59%

Cc1ccc(C(O)C2=CC(=O)c3ccccc3C2=O)cc1 (centres undefined)
inactive: HT29 colon 107% | SNB-75 CNS 92.3% | SNB-19 CNS 102% | U251 CNS 96% | PC-3 prostate 89.4% | SK-MEL-5 melanoma 97.7% | UACC-62 melanoma 90.5% | SK-MEL-28 melanoma 112% | SK-MEL-2 melanoma 116% | EKVX NSCLC 91.2% | SN12C renal 94.9% | UO-31 renal 73.2% | TK-10 renal 118% | ACHN renal 86.7% | CAKI-1 renal 100% | A498 renal 95.9% | MOLT-4 leukemia 94.7% | SR leukemia 90%

CC(C)[C@]12O[C@H]1[C@@H]1O[C@]13[C@]1(O[C@H]1C[C@H]1C4=C(CC[C@@]13C)C(=O)OC4)[C@@H]2OC(=O)CN(C)C
inactive: SNB-19 CNS 23% | U251 CNS 15.4% | PC-3 prostate 19.6% | SN12C renal 29.1% | CCRF-CEM leukemia 12.4%
active: HT29 colon 0.899% | SNB-75 CNS -65.4% | SK-MEL-5 melanoma -20.1% | UACC-62 melanoma -34.8% | SK-MEL-28 melanoma 1.04% | SK-MEL-2 melanoma -60% | EKVX NSCLC -26.9% | UO-31 renal -5.89% | TK-10 renal 4.34% | ACHN renal 9.59% | CAKI-1 renal -48.5% | A498 renal -36.4% | MOLT-4 leukemia -11.7% | SR leukemia -2.85%

COc1ccc(/C(=C2\O[C@@H]([C@H](O)CO)[C@H]3OC(C)(C)O[C@@H]23)c2cc(OC)c(OC)c(OC)c2)cc1O
active: SR leukemia -13%
inactive: HT29 colon 111% | SNB-75 CNS 55.9% | SNB-19 CNS 76.8% | U251 CNS 90.6% | PC-3 prostate 51.8% | SK-MEL-5 melanoma 74.3% | UACC-62 melanoma 95.1% | SK-MEL-2 melanoma 77.5% | EKVX NSCLC 97% | SN12C renal 95.6% | UO-31 renal 90.1% | TK-10 renal 106% | ACHN renal 78.5% | CAKI-1 renal 105% | CCRF-CEM leukemia 95.3% | MOLT-4 leukemia 78.1%

O=C(NCCCO)c1cc(Cl)ccc1O
active: HT29 colon 3.68% | PC-3 prostate 7.13% | UACC-62 melanoma 9.67%
inactive: SNB-75 CNS 27.8% | SNB-19 CNS 31.1% | U251 CNS 12.3% | SK-MEL-5 melanoma 18.4% | LOX IMVI melanoma 13.3% | SK-MEL-28 melanoma 38% | SN12C renal 12.9% | UO-31 renal 48.1% | TK-10 renal 24.9% | ACHN renal 14.6% | A498 renal 53.2% | MOLT-4 leukemia 33.2% | SR leukemia 26.1%

CC(=O)c1ccc2c3c(n(C)c2c1)CCCC3
active: A498 renal -76.1%
inactive: HT29 colon 92.6% | SNB-75 CNS 92.1% | SNB-19 CNS 99.6% | U251 CNS 102% | PC-3 prostate 100% | SK-MEL-5 melanoma 102% | UACC-62 melanoma 96.5% | SK-MEL-28 melanoma 96.5% | EKVX NSCLC 88.3% | SN12C renal 97.2% | UO-31 renal 112% | TK-10 renal 85.4% | ACHN renal 105% | CAKI-1 renal 102% | CCRF-CEM leukemia 86.6% | MOLT-4 leukemia 76.5% | SR leukemia 92.1%

CNc1ccc(CSc2ccc(Cl)cc2)cc1
active: CAKI-1 renal -3.51%
inactive: HT29 colon 109% | SNB-75 CNS 95.4% | SNB-19 CNS 89.5% | U251 CNS 97.4% | PC-3 prostate 72.9% | SK-MEL-5 melanoma 97.9% | UACC-62 melanoma 83% | LOX IMVI melanoma 103% | SK-MEL-28 melanoma 112% | EKVX NSCLC 104% | SN12C renal 92.2% | UO-31 renal 58.3% | TK-10 renal 126% | ACHN renal 106% | A498 renal 87% | CCRF-CEM leukemia 33.3% | MOLT-4 leukemia 61.5% | SR leukemia 55.8%

COc1cc(C2NC(c3ccc(Cl)cc3)C(C)/C(=N/NC(N)=S)C2C)cc(OC)c1OC (centres undefined)
inactive: HT29 colon 64.7% | SNB-75 CNS 81% | SNB-19 CNS 78.2% | U251 CNS 73.4% | PC-3 prostate 73.8% | SK-MEL-5 melanoma 79.4% | UACC-62 melanoma 94% | SK-MEL-28 melanoma 108% | EKVX NSCLC 107% | SN12C renal 94.7% | UO-31 renal 76.7% | TK-10 renal 103% | ACHN renal 93.2% | CAKI-1 renal 51.1% | A498 renal 129% | CCRF-CEM leukemia 89.8% | MOLT-4 leukemia 70.7% | SR leukemia 98.6%

Fc1ccc(-c2nnc(-c3c(-c4ccc(F)cc4)nc4ncccn34)o2)cc1
inactive: HT29 colon 93.2% | SNB-75 CNS 102% | SNB-19 CNS 107% | U251 CNS 107% | PC-3 prostate 104% | SK-MEL-5 melanoma 95.4% | UACC-62 melanoma 100% | LOX IMVI melanoma 96.4% | SK-MEL-28 melanoma 101% | SN12C renal 104% | TK-10 renal 111% | ACHN renal 97.8% | CAKI-1 renal 100% | A498 renal 69.8% | CCRF-CEM leukemia 96.7% | MOLT-4 leukemia 83.4% | SR leukemia 90.8%

COc1cc2c(c(OC)c1OC)-c1ccc(NN(C(=O)c3ccccc3)C(=O)c3ccccc3)c(=O)cc1[C@@H](NC(C)=O)CC2 (tested in a mixture with another compound)
active: HT29 colon 6.31% | CAKI-1 renal -2.24%
inactive: SNB-75 CNS 27.7% | SNB-19 CNS 49.1% | U251 CNS 24.8% | PC-3 prostate 40.9% | SK-MEL-5 melanoma 20.2% | UACC-62 melanoma 59.6% | SK-MEL-28 melanoma 52.9% | SK-MEL-2 melanoma 10.4% | EKVX NSCLC 30.8% | SN12C renal 64.8% | UO-31 renal 62.3% | TK-10 renal 40.8% | ACHN renal 63% | A498 renal 15.1% | CCRF-CEM leukemia 41.9% | MOLT-4 leukemia 22.8% | SR leukemia 18.1%

COc1ccc(COC(C)=O)cc1
inactive: HT29 colon 113% | SNB-75 CNS 114% | SNB-19 CNS 114% | U251 CNS 107% | PC-3 prostate 95.3% | SK-MEL-5 melanoma 108% | UACC-62 melanoma 111% | SK-MEL-28 melanoma 113% | SK-MEL-2 melanoma 113% | EKVX NSCLC 113% | SN12C renal 124% | UO-31 renal 97.2% | TK-10 renal 126% | ACHN renal 99.1% | CAKI-1 renal 105% | A498 renal 88.7% | CCRF-CEM leukemia 86.4% | MOLT-4 leukemia 107% | SR leukemia 112%

O=[N+]([O-])c1cnc(Sc2ccncn2)c([N+](=O)[O-])c1
inactive: HT29 colon 76.5% | SNB-75 CNS 95.2% | SNB-19 CNS 102% | U251 CNS 100% | PC-3 prostate 96.3% | SK-MEL-5 melanoma 92% | LOX IMVI melanoma 96.8% | SK-MEL-28 melanoma 98.3% | SK-MEL-2 melanoma 110% | SN12C renal 96.9% | UO-31 renal 48.8% | CAKI-1 renal 64.9% | A498 renal 87% | SR leukemia 11.8%
active: TK-10 renal -37.8% | ACHN renal -29.6% | CCRF-CEM leukemia -49.2%

Reference: PubChem BioAssay (NCI)
